Screening results from PubChem BioAssay.
The list is not random: actives were taken first. Their share in the collection is about 6.5%.
VACV Venus inh: qHTS for Stage-Specific Inhibitors of Vaccinia Orthopoxvirus: Venus Reporter Primary qHTS. actives 0.46% (n = 330,000). Vaccinia virus Venus reporter expression, fluorescence. Potency, µM (doses to about 36.5 µM), inactives show top-dose activity change, negative = inhibition, hits mostly inhibitors; calls by dose curve; tested in A549 cells; also: potency is read from the fitted curve at half-maximal effect; nearly all actives have a fitted effect of over 30% in size
HCMV inh: qHTS Assay for inhibitors of the human cytomegalovirus (HCMV) | HFF cells, HCMV-luciferase reporter, 72 h; stronger effect = lower value | activity change, negative = inhibition, % at 57.5 µM | actives 4.5% (n = 410,000); in the data active = activity change below about -60%; inconclusive = no clear call, values can overlap the other calls; inactive = above about -39%
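Screen run at 2 compound doses on HFFs infected with reporter HCMV, MOI 1 PFU/cell. Luciferase activity from cell lysates at 72 h post infection gave inhibition relative to buffer-only and Salinomycin wells.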
Marburg entry inh: qHTS for inhibitors of binding or entry into cells for Marburg Virus. Marburg virus pseudotyped entry inhibition, cell reporter. Potency, µM (highest dose often 37.8 µM), inactives show top-dose activity change, negative = inhibition, most hits filed as inhibitors. actives 1.8% (n = 300,000). AID 540276, 2011; calls by dose curve; tested in HEK293 cells; also: potency is read from the fitted curve at half-maximal effect
Vaccinia mCherry: qHTS for Stage-Specific Inhibitors of Vaccinia Orthopoxvirus: mCherry Reporter Primary qHTS; Potency, µM (doses to about 36.5 µM), without a hit: at the top dose activity change, negative = inhibition, actives largely listed as inhibitors; AID 720579, 2013; Vaccinia virus mCherry reporter infection, fluorescence; actives 0.63% (n = 310,000); calls by dose curve; tested in A549 cells; also: potency is read from the fitted curve at half-maximal effect; nearly all actives have a fitted effect of over 35% in size
FMDV inh: High Throughput Screening for Foot and Mouth Disease Virus Antivirals | Potency, µM (titrated, usually from 57.9 µM), for the others: top-dose activity change, negative = inhibition, hits mostly inhibitors | FMDV antiviral cell-based qHTS | AID 1159524, 2015 | actives 1.2% (n = 410,000); calls by dose curve; tested in HEK293T cells; also: read-out not given here; potency is read from the fitted curve at half-maximal effect; nearly all actives have a fitted effect of over 45% in size
Lassa entry inh: qHTS for Inhibitors of binding or entry into cells for Lassa Virus | Lassa virus pseudotype entry inhibition, cell reporter | Potency, µM (series often up to 37.9 µM), inactives show at the top dose activity change, negative = inhibition, hits mostly inhibitors | actives 1.2% (n = 300,000); calls by dose curve; tested in HEK293 cells; also: potency is read from the fitted curve at half-maximal effect; nearly all actives have a fitted effect of over 50% in size
* = called active by the depositor; i = inactive; ? = inconclusive; . = no result shown; + = active, no number; [ ] = dose if it differs, or a comment. % is scaled to controls: 0 for no effect and ±100 for the full control effect.

SMILES	VACV Venus inh	HCMV inh	Marburg entry inh	Vaccinia mCherry	FMDV inh	Lassa entry inh
Cc1cccc(C(=O)N[C@H](C(=O)Nc2ncc(C)s2)C(C)C)c1	?	-107*	5%[46.1 µM]	13µM*	40%	.
CCOC(=O)c1ccc(NC(=O)CSc2ncc(S(=O)(=O)c3ccc(C)c(Cl)c3)c(=O)[nH]2)cc1	9%	10	.	-5%	3%	-12%[46.1 µM]
Cc1cccc(N2CCN(S(=O)(=O)c3cc(-c4cc(C)no4)ccc3C)CC2C)c1 (stereo unspecified)	.	?	.	.	0%	.
Cc1nnc(Nc2ccc3c(c2)OCO3)c2ccccc12	9%	-91*	27%	-8%	40%	-7%
Cc1ccc2[nH]c(=O)c3cc(C(=O)N(C)c4ccc(C)c(C)c4)sc3c2c1	.	-61*	.	.	?	.
Cc1ccc(Cl)cc1N1CCN(C(=O)CN(C2CCCCC2)S(C)(=O)=O)CC1	-29%	-24	?	?	14µM*	-24%
Cn1c(CSCc2ccc(Cl)c(Cl)c2)n[nH]c1=S	-24%	-67*	11%	?	?	?
COc1cccc(CNC(=O)CCC2CCCN(C(=O)c3cc4ccccc4o3)C2)c1 (stereo unspecified)	-20%	10	11µM*	-19%	2%	?
Nc1c(-c2ccccc2)c(CSc2nc3ccccc3[nH]2)nn1-c1cccc(Cl)c1	?	-95*	?	?	?	?
O=c1nc2n(-c3ccccc3F)c3ccccc3cc-2c(=O)[nH]1	-1%	6	-16%[46.1 µM]	-10%	0%	?
COc1cccc(CN(CC(=O)NCc2ccco2)C(=O)CNS(=O)(=O)c2ccccc2)c1	-7%	-61*	-26%[46.1 µM]	-15%	24%	-4%
Cc1cc(C)c2c(=O)[nH]c(SCC(=O)c3ccc(F)c(C)c3)nc2n1	-10%	-103*	1%[46.1 µM]	i	-12%	?
O=C(c1cccc(Cl)c1)N1c2nc(-c3ccco3)nn2C2(CCCCC2)[C@@H]2CCCC[C@@H]21	-14%	-28	-12%[46.1 µM]	-7%	-7%	18%[46.1 µM]
COc1cc(OC)c(OC)cc1/C=C/c1nccc2ccccc12	-21%	.	.	-21%	.	.
O=C1N=c2ccccc2=NC1C(=O)c1ccccc1 (stereo unspecified)	.	.	6%	.	.	.
CN(C)CCO[C@](C)(c1ccccc1)c1ccccn1	.	.	11%	.	.	.
c1ccc(-c2nnc(N3CCN(c4ccccn4)CC3)c3ccccc23)cc1	.	?	-52%	.	-18%	?
Cc1noc2ncnc(NCCc3ccccc3)c12	?	?	.	-29%	?	-17%[46.1 µM]
CCCCNC(=O)CCn1c(=O)c2cccn2c2cccnc21	-8%	1	.	-14%	-2%	12%[46.1 µM]
CC1CC(C)CN(c2ncc3c(n2)CC(c2ccccc2Cl)CC3=O)C1 (stereo unspecified)	8%	-5	?	.	?	10µM*
CCc1nn2c(=O)c(S(=O)(=O)Nc3ccc(C)c(C)c3)c(C)nc2s1	-24%	-88*	-3%[46.1 µM]	-29%	-1%	-9%[46.1 µM]
Cc1ccc([C@@H]2C[C@H]3[C@@H](CN2S(=O)(=O)c2ccc(C)cc2)C(=O)C[C@@H](c2ccccc2)N3S(=O)(=O)c2ccc(C)cc2)cc1	-9%	-12	.	-3%	-11%	.
C(=Nc1ccc(/C=C/c2ccnc3ccccc23)cc1)c1cccs1	-6%	.	.	3%	.	.
COc1ccc(CNC(=O)c2sc3nc4n(c(=O)c3c2C)CCCCC4)cc1	-6%	16	.	1%	22µM*	-20%[46.1 µM]
CC(=O)Nc1ccc(N2C(C(C)=O)=NN(c3ccccc3)C2c2cccs2)cc1 (stereo unspecified)	.	5	?	.	-10%	?
SMILES	VACV Venus inh	HCMV inh	Marburg entry inh	Vaccinia mCherry	FMDV inh	Lassa entry inh
COc1ccc(OCC(=O)Nc2cc(-c3nc4ccccc4o3)ccc2Cl)cc1	-5%	85	?	-16%	52%	?
O=S(=O)(c1cccc(Cl)c1)N1CCN(c2nc(-c3cccs3)nc3ccccc23)CC1	-9%	.	.	-15%	.	.
CC1=C[C@]23OC(C)(C)C[C@@]2(C)C[C@H](C)C3=CC1=O	.	18	.	.	.	.
CN(C)c1ccc(C=C2C(=O)NC(=S)NC2=O)cc1	-9%	22	?	-18%	28µM*	?
CCOC(=O)C1=C(C)N=c2s/c(=C\c3ccc(O)c([N+](=O)[O-])c3)c(=O)n2C1c1ccccc1OC (stereo unspecified)	-7%	?	-22%[46.1 µM]	-16%	?	-6%[46.1 µM]
COc1ccccc1NCc1cccn1-c1nnc(N2CCCCCC2)s1	-1%	-38	.	-6%	52%	-24%[46.1 µM]
CC(C)(C)c1ccc(C(=O)N2CCC(=O)N(C(COCc3ccccc3)Cc3ccccc3)CC2)cc1 (stereo unspecified)	?	37	?	-24%	?	8.2µM*
Cc1ccc(N2NC(=O)/C(=C\c3cc4c(cc3[N+](=O)[O-])OCO4)C2=O)cc1C	-10%	102	5%	i	13µM*	-7%
Cc1cc2nc(/N=C(\N)NC(=O)C(C)C)nc(C)c2cc1C	1µM*	-28	?	?	-27%	?
CC(=NNC(=S)Nc1cccc(C)c1)c1ccccn1	?	-98*	?	2µM*	39%	?
COc1ccc(S(=O)(=O)Nc2cccc(S(=O)(=O)N3CCCCCC3)c2)cc1	-7%	6	4%	-14%	25%	-11%
COc1cc2c(cc1OC)-c1cc(NC3CCCCCCC3)nc(=O)n1CC2	-27%	-17	?	-15%[1.46 µM]	0%	14µM*
CC(=O)c1sc(N/N=C/c2cccc(O)c2)nc1C	-20%	173	.	-16%	26%	.
Cc1ccc(CNC(=O)C2CC3Cn4c(nc5ccccc54)C3N2C)o1 (stereo unspecified)	-5%	2	.	i	-12%	.
CNC(=O)c1cccc(-n2c(C)nc3cccnc32)c1C	8%	+	.	-5%	-3%	11%[46.1 µM]
Cc1ccc(S(=O)(=O)NCc2cccnc2)cc1C	-11%	-86*	?	-4%	36%	25%[46.1 µM]
CCN(c1ccccc1)S(=O)(=O)c1ccc(Cl)c(NC(=O)Nc2ccc(Cl)cc2C#N)c1	10µM*	?	?	11µM*	0%	?
C=CCN1C(=O)C(Cc2ccc(OCC)cc2)S/C1=N\N=C\c1cccs1 (stereo unspecified)	1%	30	-27%	.	-15%	11µM*
c1ccc(Sc2ncnc3ccccc23)cc1	-15%	-74*	-13%[14.2 µM]	?	9%	27%
